“And” between values parts separate entries of the source, which are not always exact repeats. Equal entries are not always repeated. Inconclusive results are not listed. The source made the active and inactive calls. Unless noted, the call rests on the fitted dose curve; in most records, active means well fitted curve in the direction sought with a large enough effect; inconclusive means small, poorly fitted or top-dose-only effect, or another doubt; inactive means no such curve, though single readings can be large; an effect the other way counts as inactive or inconclusive.

For test [1], the target named is Voltage-gated inwardly rectifying potassium channel KCNH2 (Homo sapiens) (UniProt Q12809). Nature of the test: qHTS Assay for Small Molecule Inhibitors of the Human hERG Channel Activity (AID 588834).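 Further: lower thallium flux fluorescence means stronger hERG block; nearly all actives have a fitted effect of over 50% in size.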 Further: potency means the concentration at half of the fitted maximal effect. Summed up: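 Blockade is seen as reduced FluxOR thallium-flux fluorescence in U2OS cells expressing hERG from a BacMam construct, in Opti-MEM with 2% FCS. Concentration-response data fitted to the Hill equation for AC50.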
(Quantitative high-throughput screening tests each substance at several concentrations.)

Test [2] addresses Luciferin 4-monooxygenase (Photinus pyralis) (UniProt P08659). Nature of the test: Biochemical firefly luciferase enzyme assay for NPC (AID 624030).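 Further: purified P. pyralis luciferase at 10 nM with luciferin and ATP substrate; series mostly up to about 59 µM; nearly all actives have a fitted effect of over 70% in size.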 Summed up: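 Purified P. pyralis luciferase at 10 nM in 50 mM Tris Acetate (final), luminescence read within 5 minutes of enzyme addition to compounds. Activity normalised to PTC124 versus DMSO; concentration-response curves classed by r2, magnitude and activity.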

Test [3] can be described thus: S16 Schwann cell PMP22 intronic element firefly luciferase assay (AID 624032). Further: nearly all actives have a fitted effect of over 30% in size. Further: potency means the concentration at half of the fitted maximal effect. The method in brief: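 Rat S16 Schwann cells stably carrying firefly luciferase driven by a PMP22 intronic element, in 10% FBS, treated 24 h at 37 C. ONE-Glo luminescence normalized to PTC124 control and DMSO (0%); curves classed by r2, magnitude and activity.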
Test [4] in a line: S16 Schwann cell viability assay (CellTiter-Glo assay) (AID 624031). Further: nearly all actives have a fitted effect of over 70% in size. Further: potency means the concentration at half of the fitted maximal effect. Summed up: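 Rat S16 Schwann cells without reporter constructs received compound or DMSO for 24 h at 37 °C under 5% CO2. Cellular ATP was then quantified by CellTiter-Glo luminescence, with vehicle wells defined as 0% activity and cell-free wells as reference.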
For orientation: ATP-based viability assays read luminescence as a measure of living cells.

The target of test [5] is Glutaminase kidney isoform, mitochondrial (Homo sapiens) (UniProt O94925). In words: qHTS for Inhibitors of Glutaminase (GLS): LOPAC Validation (AID 624146).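 Further: glutamate product detected by oxidase and peroxidase coupled Amplex red fluorescence gain; series mostly up to about 46 µM; nearly all actives have a fitted effect of over 60% in size.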 Summed up:
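Enzyme dispensed in phosphate buffer (45 mM, pH 8.2, 0.02% Tween-20), compounds pinned in, then 1 mM L-glutamine solution and the glutamate oxidase–HRP–Amplex Red mix added; fluorescence read immediately and again after 30 min at room temperature.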

Test [6] is described as follows: qHTS of Trypanosoma Brucei Inhibitors: LOPAC Validation (AID 624147). The method in brief: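 ADP (130 uM final) triggers the TbPYK reaction after compound addition; incubation is 45 min at room temperature. Kinase-Glo Plus is then added and luminescence imaged. Normalized data are fitted to concentration-effect curves.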
The target in test [7] is Glucagon-like peptide 1 receptor (Homo sapiens) (UniProt P43220). Nature of the test: qHTS of GLP-1 Receptor Agonists: LOPAC Validation (AID 624148).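 Further: higher luminescence signal means agonism.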 The method in brief:
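HEK293 cells stably co-expressing GLP-1R and a cAMP-responsive luciferase reporter, plated 12 hours before compound, then incubated 4-6 hr at 37 deg C. Luminescence read 12 min after detection reagent.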

Test [8] in a line: qHTS of Nrf2 Activators: LOPAC Validation (AID 624149). Summed up: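 AREc32 cells carrying an ARE-driven firefly luciferase were grown overnight in OPTI-MEM with 5% FBS, then exposed to compounds for 24 hr at 37 deg C. Luciferase signal was read after 30 min with Steady-Glo at RT.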
Test [9] can be described thus: HTS Assay for Allosteric Antagonists of the Human D2 Dopamine Receptor: Hit Validation in HTRF (AID 624455).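 Further: stable D1 dopamine receptor cell line scored for blocking the D1 response.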 Summed up:
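Hits were examined in an HTRF assay using cells stably expressing the D1 dopamine receptor, scoring inhibition of the D1-mediated response. The preceding primary screen tracked calcium flux after an EC80 dopamine addition in force-coupled, inducible Hek293 Trex D2 cells.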
In general terms: In TR-FRET formats the signal depends on donor and acceptor labels being close together.

A short description of test [10]: S16 Schwann cell PMP22 intronic element beta-lactamase assay (AID 624044; calls by dose curve; further: nearly all actives have a fitted effect of over 15% in size). The method in brief:
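Rat S16 Schwann cells with beta-Lac driven by a PMP22 intronic element, compound-treated 24 h at 37 °C. LiveBLAzer FRET B/G read: 460 nm normalized to potassium clavulanate vs DMSO; 535 nm FRET as viability; concentration-effect curves classified.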

Chain of Luciferin 4-monooxygenase (Photinus pyralis) (P08659 whole entry, looked up): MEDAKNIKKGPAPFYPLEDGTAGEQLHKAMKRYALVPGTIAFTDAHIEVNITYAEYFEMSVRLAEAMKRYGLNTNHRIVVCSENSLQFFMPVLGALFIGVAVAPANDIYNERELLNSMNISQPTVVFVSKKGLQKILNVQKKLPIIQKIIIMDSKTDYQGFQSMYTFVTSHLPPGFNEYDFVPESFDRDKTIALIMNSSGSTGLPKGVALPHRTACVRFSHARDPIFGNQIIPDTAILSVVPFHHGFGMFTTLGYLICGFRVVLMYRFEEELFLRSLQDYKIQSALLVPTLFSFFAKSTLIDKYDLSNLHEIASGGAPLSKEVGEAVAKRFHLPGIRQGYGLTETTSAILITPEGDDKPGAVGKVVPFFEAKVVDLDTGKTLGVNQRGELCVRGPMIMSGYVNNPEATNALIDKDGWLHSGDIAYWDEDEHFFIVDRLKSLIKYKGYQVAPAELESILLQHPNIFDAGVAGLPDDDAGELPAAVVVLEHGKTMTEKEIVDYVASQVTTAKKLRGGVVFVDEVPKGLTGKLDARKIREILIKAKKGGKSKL
Chain of Voltage-gated inwardly rectifying potassium channel KCNH2 (Homo sapiens) (Q12809 whole entry, looked up): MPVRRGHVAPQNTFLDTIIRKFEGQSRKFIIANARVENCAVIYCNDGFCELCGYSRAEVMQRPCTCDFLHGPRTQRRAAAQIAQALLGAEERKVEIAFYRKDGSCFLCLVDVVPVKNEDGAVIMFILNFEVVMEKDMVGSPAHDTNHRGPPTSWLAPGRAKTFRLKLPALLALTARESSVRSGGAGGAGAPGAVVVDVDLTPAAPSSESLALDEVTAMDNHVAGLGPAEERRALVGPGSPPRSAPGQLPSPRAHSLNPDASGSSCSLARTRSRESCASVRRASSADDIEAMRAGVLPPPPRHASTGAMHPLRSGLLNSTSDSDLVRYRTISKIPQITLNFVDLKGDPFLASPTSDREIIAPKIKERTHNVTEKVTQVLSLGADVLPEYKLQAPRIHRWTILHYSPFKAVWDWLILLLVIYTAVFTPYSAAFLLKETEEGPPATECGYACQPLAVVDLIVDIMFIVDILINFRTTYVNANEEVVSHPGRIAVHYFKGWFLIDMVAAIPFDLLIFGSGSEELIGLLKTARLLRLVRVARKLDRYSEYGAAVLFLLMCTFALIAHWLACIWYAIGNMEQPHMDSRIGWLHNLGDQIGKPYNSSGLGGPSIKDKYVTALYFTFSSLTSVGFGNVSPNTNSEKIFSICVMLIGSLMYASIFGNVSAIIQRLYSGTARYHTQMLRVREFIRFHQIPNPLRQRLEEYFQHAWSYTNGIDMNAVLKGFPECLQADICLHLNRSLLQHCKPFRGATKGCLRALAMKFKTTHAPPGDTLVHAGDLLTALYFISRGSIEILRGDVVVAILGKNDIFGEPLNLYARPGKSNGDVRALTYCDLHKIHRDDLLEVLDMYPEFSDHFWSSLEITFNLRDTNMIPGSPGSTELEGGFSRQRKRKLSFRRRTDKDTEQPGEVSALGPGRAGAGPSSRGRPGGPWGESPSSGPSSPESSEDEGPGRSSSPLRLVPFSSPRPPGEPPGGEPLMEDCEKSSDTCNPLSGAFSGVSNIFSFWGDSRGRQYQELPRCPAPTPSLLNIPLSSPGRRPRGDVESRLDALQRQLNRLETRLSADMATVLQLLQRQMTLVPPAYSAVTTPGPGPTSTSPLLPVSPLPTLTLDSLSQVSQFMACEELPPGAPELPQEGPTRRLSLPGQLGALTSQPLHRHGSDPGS
Chain of Glutaminase kidney isoform, mitochondrial (Homo sapiens) (O94925 whole entry, looked up, canonical isoform): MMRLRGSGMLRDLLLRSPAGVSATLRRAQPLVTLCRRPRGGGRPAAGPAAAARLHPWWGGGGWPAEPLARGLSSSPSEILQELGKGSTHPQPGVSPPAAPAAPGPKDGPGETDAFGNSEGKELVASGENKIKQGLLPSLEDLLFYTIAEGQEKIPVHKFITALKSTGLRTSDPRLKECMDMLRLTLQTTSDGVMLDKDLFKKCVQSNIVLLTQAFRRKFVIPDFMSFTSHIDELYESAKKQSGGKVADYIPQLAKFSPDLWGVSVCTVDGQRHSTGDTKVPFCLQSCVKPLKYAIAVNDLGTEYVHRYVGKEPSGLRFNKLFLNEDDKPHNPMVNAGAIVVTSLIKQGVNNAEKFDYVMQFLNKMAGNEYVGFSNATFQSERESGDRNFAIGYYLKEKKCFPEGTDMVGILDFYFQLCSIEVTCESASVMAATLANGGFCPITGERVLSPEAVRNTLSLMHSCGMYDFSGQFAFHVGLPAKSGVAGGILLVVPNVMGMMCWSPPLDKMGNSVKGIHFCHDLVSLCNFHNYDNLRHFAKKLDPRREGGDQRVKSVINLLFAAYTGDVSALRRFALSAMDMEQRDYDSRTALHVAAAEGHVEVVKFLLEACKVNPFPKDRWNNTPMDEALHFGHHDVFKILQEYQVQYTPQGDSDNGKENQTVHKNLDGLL
Chain of Glucagon-like peptide 1 receptor (Homo sapiens) (P43220 whole entry, looked up): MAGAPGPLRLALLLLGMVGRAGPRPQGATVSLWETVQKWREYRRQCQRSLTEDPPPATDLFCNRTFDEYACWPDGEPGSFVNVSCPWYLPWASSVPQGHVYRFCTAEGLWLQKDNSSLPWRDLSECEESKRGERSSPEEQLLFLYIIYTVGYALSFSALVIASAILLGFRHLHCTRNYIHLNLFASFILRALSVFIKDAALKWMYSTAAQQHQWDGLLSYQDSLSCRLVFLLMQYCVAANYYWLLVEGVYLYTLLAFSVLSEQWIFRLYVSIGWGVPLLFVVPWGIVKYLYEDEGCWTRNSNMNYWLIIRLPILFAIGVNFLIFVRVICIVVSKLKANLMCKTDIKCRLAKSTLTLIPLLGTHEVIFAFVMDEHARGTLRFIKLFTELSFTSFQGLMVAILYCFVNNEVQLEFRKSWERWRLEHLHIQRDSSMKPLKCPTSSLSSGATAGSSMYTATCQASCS

Turning to `CN1CCC[C@@H]1Cc1c[nH]c2ccc(CCS(=O)(=O)c3ccccc3)cc12`, the Potency in test [1] is 12.6 µM (active). The Potency entry in test [2] and in test [3] was “inactive” throughout.
Regarding `CCCn1cnc2c1c(=O)n(CCCCC(C)=O)c(=O)n2C`, the Potency entry in [1], in test [2], in test [4] and in test [5] was “inactive” in each case. For the same molecule, the call in [6], in test [7], in test [8] and in test [9] was inactive.
In the case of `CC(C(O)c1ccc(O)cc1)N1CCC(Cc2ccccc2)CC1` (stereo not given), the Potency in [1] was 1.12 µM (active) and 501 nM (active); in test [3], 25.6 µM (active). The Potency entry in [2] and in test [5] was “inactive” in each case. Also, the molecule was called inactive in test [6], in test [7], in test [8] and in test [9].
In the case of `CCN(CC)CCNC(=O)c1cc(Cl)c(N)cc1OC`, the Potency entry in test [1], in test [2], in test [4], in [3], in test [10] and in test [5] was “inactive” in each case. Also, the molecule was classed as inactive in [6], in test [7], in [8] and in test [9].
On to `COCCOC(=O)C1=C(C)NC(C)=C(C(=O)OC/C=C/c2ccccc2)C1c1cccc([N+](=O)[O-])c1` (stereo not given), for which the Potency entry in test [1], in test [2], in test [10] and in test [5] was “inactive” throughout. The Potency in [3] was 7.21 µM (active). The molecule was called inactive in test [6], in test [7], in test [8] and in test [9].
Regarding `C=Cc1c(C)c2cc3[nH]c(cc4nc(cc5nc(cc1[nH]2)C(C)=C5CCC(=O)O)C(CCC(=O)O)=C4C)c(C)c3C=C`, the Potency entry in test [1], in test [2], in test [4], in test [10] and in test [5] was “inactive” in each case. For the same molecule, in test [3], the Potency is 12.8 µM (active). Further, the result in [6], in test [7], in test [8] and in test [9] was inactive.
For `NC1CCN(c2cccc(Cl)n2)CC1`, the Potency result in test [1], in test [2], in [4], in test [3] and in test [5] was “inactive” in each case. The call in test [6], in [7], in [8] and in [9] was inactive.
Take `CC1=C(CC(=O)O)c2cc(F)ccc2/C1=C\c1ccc(S(C)=O)cc1` (stereo not given): the Potency entry in test [1], in test [2], in test [4] and in test [3] was “inactive” throughout. The molecule was classed as inactive in test [6], in [7], in test [8] and in [9].
Regarding `C[C@](N)(Cc1ccc(O)cc1)C(=O)O`, the Potency result in test [1], in test [2], in [4], in test [3] and in test [5] was “inactive” each time. The molecule was classed as inactive in test [6], in test [7], in test [8] and in test [9].
On to `CSc1ccc2c(c1)C(N1CCN(C)CC1)Cc1ccccc1S2` (stereo not given), for which the Potency was 2.24 µM (active) in test [1], 12.8 µM (active) in test [4] and 20.3 µM (active) in test [3]. Further, the Potency entry in test [2], in test [10] and in test [5] was “inactive” in each case. In addition, the outcome in [6], in test [7], in test [8] and in test [9] was inactive.
For `CCCCN1CCCC[C@H]1C(=O)Nc1c(C)cccc1C`, the Potency result in [1], in [2], in test [3] and in [10] was “inactive” throughout.
For the molecule `COc1ccc2c(c1)C(=O)N(CCc1ccc(S(=O)(=O)NC(=O)NC3CCCCC3)cc1)C(=O)C2(C)C`, the Potency result in test [1], in test [2], in test [4] and in test [10] was “inactive” each time.
For `CN(C)CCN(Cc1ccccc1)c1ccccn1`, the Potency in test [1] was 12.6 µM (active). Besides, the Potency result in test [2], in test [4], in test [3] and in test [10] was “inactive” throughout.
Take `O=C(O)CC(O)C(=O)O` (stereo not given): the Potency result in test [1], in test [2], in test [4], in [3] and in test [10] was “inactive” in each case.
In the case of `CN1CCN(C2Cc3ccccc3Sc3ccc(Cl)cc32)CC1` (stereo not given), in test [1], the Potency is 1.12 µM (active). Also, the Potency result in test [2], in test [10] and in [5] was “inactive” in each case. Moreover, the call in [6], in test [7], in [8] and in test [9] was inactive.
As to `Nc1ccc(S(=O)(=O)Nc2ccccc2)cc1`, the Potency result in test [1], in test [2], in [3] and in [10] was “inactive” throughout.
Take `O=c1[nH]c(=O)c2[nH]c(=O)[nH]c2[nH]1`: the Potency entry in test [1], in test [2] and in test [3] was “inactive” each time.
Turning to `CC(=O)OCC(=O)[C@@]1(O)CC[C@H]2[C@@H]3CCC4=CC(=O)CC[C@]4(C)[C@H]3C(=O)C[C@@]21C`, the Potency result in [1], in test [2] and in test [5] was “inactive” in each case. In addition, the result in [6], in test [7], in [8] and in test [9] was inactive.
For the molecule `CCCCOc1cc(C(=O)OCCN(CC)CC)ccc1N`, the Potency in test [1] was 4.47 µM (active). Moreover, the Potency result in [2], in [4], in [3] and in [10] was “inactive” throughout.
In the case of `CCN(CC)CCNC(C(=O)OCCC(C)C)c1ccccc1` (stereo not given), the Potency in test [1] was 12.6 µM (active). For the same molecule, the Potency entry in test [2], in test [4], in test [3] and in test [10] was “inactive” in each case.
Turning to `CC1(C)OC(=O)NC1=O`, the Potency entry in [1], in test [2] and in test [3] was “inactive” each time.
Turning to `Cc1cc(N)c2ccccc2[n+]1CCCCCCCCCC[n+]1c(C)cc(N)c2ccccc21`, the Potency result in test [1], in test [2] and in test [5] was “inactive” each time. The Potency in test [3] is 3.46 µM (active). In addition, the molecule was called inactive in test [6], in [7], in [8] and in [9].
For the molecule `Cn1cc[nH]c1=S`, the Potency result in test [1], in [2], in test [4], in test [3] and in test [10] was “inactive” in each case.
Regarding `Cn1c(=O)c2c(ncn2CC2OCCO2)n(C)c1=O`, the Potency entry in test [1], in [2] and in test [3] was “inactive” each time.
With `OCC(O)CN1CCN(c2ccccc2)CC1` (stereo not given), the Potency result in [1], in [2], in test [4], in test [3] and in test [10] was “inactive” throughout.
As for `CCN(CC)CCSC(=O)C(c1ccccc1)c1ccccc1`, the Potency in test [1] is 2.51 µM (active) and 4.47 µM (active). Further, the Potency entry in [2], in test [4], in test [3] and in test [10] was “inactive” each time.
On to `CC(=O)NC(Cc1ccccc1)C(=O)O` (stereo not given), for which the Potency result in test [1], in test [2], in [4], in test [3] and in [10] was “inactive” each time.
On to `Oc1ccc(C(O)CNCCCCCCNCC(O)c2ccc(O)c(O)c2)cc1O` (stereo not given), for which the Potency result in test [1], in [2] and in test [10] was “inactive” throughout.
Turning to `CCCCCCCCCCCCCCCC(=O)NCCO`, the Potency entry in test [1], in [2], in test [4], in [3], in test [10] and in test [5] was “inactive” each time. Further, the outcome in test [6], in test [7], in test [8] and in test [9] was inactive.
For `C[C@H](N)[C@H](O)c1cccc(O)c1`, the Potency entry in [1], in test [2], in test [3] and in test [10] was “inactive” each time.

These data come from PubChem BioAssay (NCATS).
